# Assay outcomes: PubChem BioAssay, Broad Institute
# PAX8 inh HTS – inhibitors of PAX8-driven TPO luciferase reporter, primary screen, RMG-I cells, single concentration. inhibition, % at 12.6 µM. SteadyGlo, 24 h. 1.2% of 360,000 active;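 active = mean replicate inhibition at least 60% with every replicate also reaching 60%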;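 note: luciferase light reporting Pax8 driven TPO promoter activity; plate controls were median of neutral control wells for no effect and mitoxantrone controls for full effect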
# EBV LMP1 NFkB – EBV LMP1-driven NF-kappaB luciferase reporter inhibitors, primary screen, cell-based, luminescence, single point. LMP1-induced NF-kappaB luciferase reporter cells. inhibition, % at 12.5 µM. 0.69% of 350,000 active; in the data active = inhibition above about 41%;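 note: 0% = neutral control wells and 100% = reference inhibitor control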
# Shn3 inh set2 – reduction of Shn3 3'UTR firefly luciferase signal, primary screen, Schnurri-3 inhibitor project, cell-based, Clone20 osteoblasts, set 2; Clone20 osteoblast Shn3 3'UTR firefly luciferase, 24 h; inhibition, % at 12.5 µM; 0.52% of 360,000 active; AID 588674, 2011;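 active = mean inhibition of at least 75% with every replicate also reaching 75%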;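 note: 0% = median of neutral control wells and 100% = pilot-screen positive control compound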
# Env fusion inh – inhibitors of HIV-1 Env-driven cell-cell fusion, primary screen, HeLa-JRFL effector, CEM21 target cells, luciferase | AID 651610, 2012 | 1.1% of 360,000 active | inhibition, % at 12.3 µM;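 active = mean replicate inhibition score of at least 50 and every replicate individually at or above 50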;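 note: 0% = plate neutral controls and 100% = maraviroc near 300 nM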
# NSD2 inh – NSD2 histone methyltransferase inhibitors, primary screen, biochemical, AlphaScreen, single concentration, set 2. 0.54% of 310,000 active. NSD2 peptide methylation, 120 min. Histone-lysine N-methyltransferase NSD2 (Homo sapiens), O96028. inhibition, % at 12.5 µM; in the data active = inhibition above about 50%
# Glyco luc inh – increase of ERlucT glycosylation luciferase signal, primary screen, N-linked glycosylation inhibitor project, D54 ERlucT cells, luminescence, set 2; reporter increase, % at 12.5 µM; 0.23% of 360,000 active; AID 588692, 2011; D54 ERlucT glycosylation luciferase reporter, 24 h; percent of 100 nM tunicamycin response;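 active = mean luciferase reporter signal, scaled so untreated is 0 and the glycosylation-blocking control 100, at or above a set limit in every replicate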;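 note: luciferase carries N-glycosylation sites so blocking glycosylation raises the light; 0% = median of neutral control wells and 100% = median of 100 nM tunicamycin wells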
# Starred values were filed as active, the others as inactive; i = inactive; ? = inconclusive; / = no result shown; [ ] = remark or other dose. Most compounds without a hit are left out; they make up all but 2.8% or so of the library.
SMILES,PAX8 inh HTS,EBV LMP1 NFkB,Shn3 inh set2,Env fusion inh,NSD2 inh,Glyco luc inh
C[C@H](CO)N1C[C@H](C)[C@H](CN(C)S(=O)(=O)c2ccc(Cl)cc2)Oc2c(NS(=O)(=O)c3ccc(Cl)cc3)cccc2C1=O,16,/,/,-20[16.7 µM],/,/
C[C@@H]1CN([C@H](C)CO)C(=O)c2cc(NC(=O)CCC(F)(F)F)ccc2O[C@@H](C)CCCCO[C@H]1CN(C)Cc1ccc(C(F)(F)F)cc1,-7,/,/,14[16.7 µM],/,/
C[C@H]1CCCCO[C@@H](CN(C)C(=O)Nc2ccccc2)[C@@H](C)CN([C@@H](C)CO)C(=O)c2cc(NC(=O)NC3CCCCC3)ccc2O1,24,/,/,-29[16.7 µM],/,/
C[C@H](CO)N1C[C@H](C)[C@@H](CN(C)Cc2ccncc2)Oc2ccc(NC(=O)Cc3ccccc3)cc2CC1=O,2,/,/,/,/,/
CCNC(=O)Nc1ccc2c(c1)C(=O)N(C)[C@H]1CC[C@H](CC(=O)Nc3cccc(F)c3)O[C@@H]1CO2,-4,/,/,-19[16.7 µM],/,/
CC(C)NC(=O)N(C)C[C@@H]1Oc2ncc(-c3ccc(C(=O)N(C)C)cc3)cc2C(=O)N([C@@H](C)CO)C[C@@H]1C,/,/,/,-39[16.7 µM],/,/
c1ccc(C2=Nn3c(nnc3-c3n[nH]c4c3CCC4)SC2)cc1,/,0,-6,/,0,38*
Cc1ccc(-c2csc3ncnc(NCCN4CCOCC4)c23)cc1,3,5,17,?,2,-10
C[C@H]1CN([C@@H](C)CO)C(=O)c2cccc(NC(=O)c3ccncc3)c2O[C@@H]1CN(C)CC1CC1,-12,/,/,5[16.7 µM],/,/
O=C(NO)c1ccc(OC(F)F)cc1,43,29,-24,/,24,36*
CC(C)(C)N=Cc1c(O)ccc2oc3c(c12)CCCC3,33,-23,-9,23,0,3
CS(=O)(=O)c1nc(-c2ccccc2)cc(C(F)(F)F)n1,/,30,95*,i,/,-15
O=c1[nH]c(=O)n([C@H]2C[C@H](O)[C@@H](CO)O2)cc1C(F)(F)F,-12,46*,30,3,/,-3
N#C/C(=C/c1ccc(N2CCCCC2)o1)c1cccc(F)c1,/,-96,60,/,4,-7
Cc1ccc(S(=O)(=O)Nc2ccc3c(c2)C(=O)N([C@H](C)CO)C[C@@H](C)[C@@H](CN(C)Cc2ccc(-c4ccccc4)cc2)O3)cc1,58,/,/,60*[16.7 µM],/,/
CC(=O)NC(c1ccc(C)cc1)c1cc(Cl)c2cccnc2c1O (stereo not given),36,29,87*,23,2,-11
CCCCNC(=O)C1C(c2ccc(C(F)(F)F)cc2)=Nc2ccccc2N1C(=O)c1cccc(C(F)(F)F)c1 (stereo not given),15,/,/,26,/,/
COC(=O)c1ccccc1NC(=O)C(C)c1ccc([N+](=O)[O-])cc1 (stereo not given),0,62*,7,-7,0,-2
CCN1/C(=C/c2ccc3cccc(C)c3[n+]2CC)Sc2ccccc21,/,-3,51,59*,45,?
Cc1nnc(NC(=O)CSc2ncnc3scc(-c4ccccc4)c23)s1,0,-2,-4,-63,4,0
C(=Cc1cccnc1)c1ccncc1,16,6,-17,12,-4,-3
Cc1nc2c(-c3ccc(F)cc3)c(C)nn2c(C)c1CCC(=O)N1CCN(c2ccc(F)cc2)CC1,-3,2,-3,56*,/,1
COc1cccc(C(=O)Nc2ccc3c(c2)OC[C@@H](C)N(CCc2ccccc2)C[C@@H](C)[C@H](OC)CN(C)C3=O)c1,68*,/,/,/,/,/
COCC(=O)Nc1ccc2c(c1)[C@@H]1C[C@H](CC(=O)N3CCCCC3)O[C@H](CO)[C@@H]1O2,-12,/,/,-38[16.7 µM],/,/
COc1ccc(S(=O)(=O)N(C)C[C@@H]2Oc3ccc(NC(=O)Nc4ccc5c(c4)OCO5)cc3C(=O)N([C@H](C)CO)C[C@H]2C)cc1,/,/,/,4[16.7 µM],/,/
SMILES,PAX8 inh HTS,EBV LMP1 NFkB,Shn3 inh set2,Env fusion inh,NSD2 inh,Glyco luc inh
COc1ccc(NC(=O)Nc2ccc3c(c2)C(=O)N([C@@H](C)CO)C[C@@H](C)[C@@H](CN(C)Cc2ccc(C(F)(F)F)cc2)OCCCC[C@H](C)O3)cc1,72*,/,/,9[16.7 µM],/,/
CC(C)COC(=O)N(C)C[C@@H]1OCc2ccccc2-c2c(n(C)c3ccccc23)C(=O)N([C@@H](C)CO)C[C@@H]1C,15,/,/,47[16.7 µM],/,/
COc1ccc(Cn2nnnc2C(CC(C)C)N2CCN(c3ccccc3)CC2)cc1 (stereo not given),/,8,25,/,-2,-5
CCCNC(=O)Nc1ccc2c(c1)C(=O)N(C)C[C@H](OC)[C@H](C)CN(C(=O)C1CCOCC1)[C@@H](C)CO2,-16,/,/,/,/,/
CCc1c(C)nc2ncnn2c1NCCc1ccc(Cl)cc1,28,17,88*,28,47,-6
CN(C)S(=O)(=O)c1ccc(C(=O)Nc2nc(-c3cc4ccccc4o3)cs2)cc1,-8,2,62,36,1,-5
CC1Cc2nc(SCC(=O)c3ccccc3)n(Cc3ccccc3)c(=O)c2S1 (stereo not given),-5,-23,24,25,/,3
COc1ccc(C(=O)Nc2ccc(S(=O)(=O)N3CCc4ccccc43)cc2)cc1,/,0,38,62*,3,-1
O=C1CCCc2[nH]c3cccc(/C(=C/c4ccccc4)c4ccccc4)c3c21,2,-2,6,70*,/,0
COc1ccccc1C#Cc1cnc2c(c1)C(=O)N([C@H](C)CO)C[C@H](C)[C@H](CN(C)C(C)=O)O2,/,/,/,7[16.7 µM],/,/
C[C@@H]1CCCCO[C@@H](CN(C)Cc2ccccc2)[C@H](C)CN([C@H](C)CO)C(=O)c2cc(NC(=O)Nc3ccc(C(F)(F)F)cc3)ccc2O1,112*,/,/,12[16.7 µM],/,/
COc1ccc(-n2c(N)c(C(=O)NCC3CCCO3)c3nc4ccccc4nc32)c(OC)c1 (stereo not given),/,-13,22,/,-29,0
C[C@@H]1CCCCO[C@H](CN(C)S(=O)(=O)c2ccc(Cl)cc2)[C@@H](C)CN([C@@H](C)CO)C(=O)c2cc(NS(=O)(=O)c3ccc(Cl)cc3)ccc2O1,68*,/,/,/,/,/
CCc1c(C)nc2cc(-c3ccc(OC)c(OC)c3)nn2c1NCC1CC1,/,80*,93*,/,1,3
O=C(c1ccc(F)cc1)C(CN1CCOCC1)c1ccccc1 (stereo not given),/,26,94*,/,/,-22
C[C@@H]1CN([C@H](C)CO)S(=O)(=O)c2ccc(-c3cncnc3)cc2O[C@@H]1CN(C)C(=O)CC1CC1,/,/,/,0[16.7 µM],/,/
COC(=O)c1ccc(NC(=O)c2cccc(N3C(=O)C4C5C=CC(C6CC56)C4C3=O)c2)cc1 (stereo not given),1,-7,59,64*,-2,-3
Cc1c(NC(=O)c2cccc(NC(=O)COc3ccccc3C#N)c2)c(=O)n(-c2ccccc2)n1C,65*,54*,10,60*,0,-3
Cc1cccc(Nc2nc(Cl)ncc2F)c1C,18,53*,-6,-9,-1,1
COc1ccc([Si](C)(C)[C@H]2[C@H](CCO)O[C@@]3(C(=O)N(Cc4cccc(NC(C)=O)c4)c4ccccc43)[C@@H]2C)cc1,?,/,/,-4[16.7 µM],/,/
